Laboratory results as given in article PMC5540273 (PLoS ONE, 2017).

Legend:
Details in all cases: concentration: 1 μM, replicates: in singlicate; n = 1
CSF1R-autoinhibited = tested on: CSF1R-autoinhibited
CSF1R = tested on: CSF1R
CSK = tested on: CSK
CSNK1A1L = tested on: CSNK1A1L
CSNK1A1 = tested on: CSNK1A1
CSNK1D = tested on: CSNK1D
CSNK1E = tested on: CSNK1E
CSNK1G1 = tested on: CSNK1G1
CSNK1G2 = tested on: CSNK1G2
CSNK1G3 = tested on: CSNK1G3
CSNK2A1 = tested on: CSNK2A1
CSNK2A2 = tested on: CSNK2A2
CTK = tested on: T1, CTK
T1 construct: gene MATK

DAPK1 = tested on: DAPK1
DAPK2 = tested on: DAPK2
DAPK3 = tested on: DAPK3
DCAMKL1 = tested on: T2, DCAMKL1
T2 construct: gene DCLK1

DCAMKL2 = tested on: T3, DCAMKL2
T3 construct: gene DCLK2

DCAMKL3 = tested on: T4, DCAMKL3
T4 construct: gene DCLK3

DDR1 = tested on: DDR1
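Note: KINOMEscan kinase panel screen.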

SMILES	%Inh (CSF1R-autoinhibited) [%]	%Inh (CSF1R) [%]	%Inh (CSK) [%]	%Inh (CSNK1A1L) [%]	%Inh (CSNK1A1) [%]	%Inh (CSNK1D) [%]	%Inh (CSNK1E) [%]	%Inh (CSNK1G1) [%]	%Inh (CSNK1G2) [%]	%Inh (CSNK1G3) [%]	%Inh (CSNK2A1) [%]	%Inh (CSNK2A2) [%]	%Inh (CTK) [%]	%Inh (DAPK1) [%]	%Inh (DAPK2) [%]	%Inh (DAPK3) [%]	%Inh (DCAMKL1) [%]	%Inh (DCAMKL2) [%]	%Inh (DCAMKL3) [%]	%Inh (DDR1) [%]
CCC(CC)(CC)n1cnc2c(N)ncnc21 [SKF-97620]	35	0	0	1	0	0	5	4	0	0	0	0	0	16	9	12	0	0	0	0
COc1ccc(NC(=O)Nc2ccc(C)c(-c3ccc(C(=O)Nc4ccncc4)cc3)c2)cc1 [GSK1398475]	0	93.7	0	3	0	15	36	6	6	44	0	0	0	5	0	3	10	0	9	88
Fc1ccc(Nc2nccc(-c3c(-c4ccc(Cl)cc4)nn4ncccc34)n2)cc1F [GW829058]	0	14	28	3	32	60	22	0	2	0	0	24	30	1	0	8	25	11	0	87
Fc1cccc(COc2ccc(Nc3ncnc4nn5ccccc5c34)cc2Cl)c1 [GW689066]	37	0	0	0	0	3	14	0	0	3	0	0	0	0	0	7	0	0	9	0
CC(=O)Nc1n[nH]c2ncc(-c3ccccc3)cc12 [SB-548492]	0	19	3	21	0	0	34	0	0	4	20	25	38	100	1	0	36	15	0	0
CC(C)(C)OC(=O)NC1CCCN(c2cc(-c3ccc4c(N)n[nH]c4c3)nc(N)n2)C1 (centres unmarked) [GSK2286096]	0	10	0	0	0	5	18	24	0	24	0	5	0	18	0	12	10	0	0	0
COC(=O)c1c(-c2ccccc2)c2cc(Cl)ccc2c(=O)n1Cc1ccc(S(C)(=O)=O)cc1	6	23	0	0	21	0	3	100	0	0	3	35	3	21	0	0	5	1	4	51
OCCOCCn1ccc2ncnc(Nc3ccc(Oc4cccc(Cl)c4)c(Cl)c3)c21	0	0	0	0	0	0	0	0	0	0	0	0	0	0	0	0	36	0	0	0
O=C(Nc1ccccc1)Nc1ccc(Oc2ccc3nccn3n2)cc1	0	39	0	6	19	1	1	0	0	29	0	0	100	0	1	0	9	10	59	98.6
Cn1ccc2ncnc(Oc3ccc(NC(=O)Nc4cccnc4)c(Cl)c3)c21	0	82	0	10	8	0	0	0	5	0	0	19	21	7	0	0	11	0	0	99.3
Cn1cc(-c2ccc3c(c2)CCN3C(=O)Cc2cccc(C(F)(F)F)c2)c2c(N)ncnc21 [GSK2606414]	0	6	0	14	0	8	0	0	0	17	1	1	18	3	0	89	8	0	0	99.7
Nc1nc(-c2ccc3c(N)n[nH]c3c2)cc(N2CCCCC2)n1 [GSK2228768]	0	1	0	1	0	11	0	0	0	4	0	12	0	3	0	6	0	15	0	0
Fc1cccc(COc2ccc(Nc3ncnc4sc(-c5ccc[nH]5)cc34)cc2Cl)c1 [GW707818]	28	17	13	0	0	9	8	0	3	31	0	0	0	28	0	22	28	0	30	4
CS(=O)(=O)CCNCc1ccc(-c2ccc3ncnc(Nc4ccc(OCc5ccccc5)c(Cl)c4)c3c2)o1.Cl [GW574783]	7	0	0	20	0	15	10	0	0	6	3	5	0	0	0	0	0	0	4	10
FC(F)(F)c1ccc(-c2nn3ncccc3c2-c2ccnc(Nc3cccc(C(F)(F)F)c3)n2)cc1 [GW828205]	0	0	0	5	30	24	17	2	3	2	0	0	0	0	0	1	34	0	22	86
Cc1cc(N2CCC(NS(=O)(=O)c3ccc(F)cc3)CC2)nc(Nc2cccc(C#N)c2)n1.O=C(O)C(F)(F)F [GSK1653537]	0	0	0	35	25	27	52	27	5	15	1	11	0	0	0	2	0	0	0	0
CC(C)(C)c1ccc(-n2cnc3c(N)ncnc32)cc1 [SKF-97263]	0	58	0	17	40	3	18	6	13	25	18	0	0	0	0	0	0	12	0	27
CSc1nn2c(=O)cc(N3CCOCC3)nc2n1Cc1cccc(Cl)c1Cl [GSK2347225]	0	4	0	32	0	13	87	6	0	33	5	33	0	14	5	24	29	0	3	17
O=C(Nc1ccccc1F)NC1CCN(c2ccnc(Nc3ccc(F)cc3)n2)C1 (centres unmarked) [GSK1379722]	7	4	0	0	0	13	27	0	100	8	0	0	0	0	0	5	0	0	5	3
